From publication PMC6792352, “Limited Chemical Structural Diversity Found to Modulate Thyroid Hormone Receptor in the Tox21 Chemical Library” (Environmental Health Perspectives, 2019)
Where a name gives a salt, the structure may show the parent alone.

These molecules were tested on thyroid hormone receptor (endogenous TRα and TRβ). Details: read-out: Average AC50 (uM) GH3-TRE-Antag, antagonist mode, 1 nM T3, no GH3 cytotoxicity hit.
Design: species or system GH3-TRE-Luc (rat pituitary); GH3-TRE-Luc luciferase reporter, antagonist mode against 1 nM T3, loss of signal, qHTS
Molecule `Cc1cc(-n2c(=O)[nH]c(=O)n(C)c2=O)ccc1Oc1ccc(S(=O)(=O)C(F)(F)F)cc1` [Toltrazuril sulfone] has an AC50 of 51.6 µM.
Work on `CC(C)C(C(=O)OC(C#N)c1cccc(Oc2ccccc2)c1)c1ccc(OC(F)F)cc1` (centres unmarked) [Flucythrinate] yielded an AC50 of 32.5 µM.
`Cc1cc(C)c(/C=C2\C(=O)Nc3ccccc32)[nH]1` [SU-5416] showed an AC50 of 18.1 µM.
`CC[C@H](NC(=O)c1cc(F)ccc1NS(=O)(=O)c1cccc2cccnc12)c1ccccc1` [AVE3295] showed an AC50 of 56.9 µM.
With `CCCCOCCOC(=O)c1ccccc1C(=O)OCCOCCCC` [Bis(2-butoxyethyl) phthalate] the AC50 was 67.1 µM.
`O=C(O)c1cc(Cl)cc(Cl)c1O` [3,5-Dichlorosalicylic acid] showed an AC50 of 68.6 µM.
Molecule `CCCCCCCCCCCC(=O)O` [Dodecanoic acid] has an AC50 of 68.4 µM.
Work on `Nc1ccc(Br)cc1` [4-Bromoaniline] yielded an AC50 of 47.9 µM.
`CC(C)(O)c1cnn2c(-c3ccc(F)c(-c4c(F)cccc4C#N)c3)cnc2n1` [PharmaGSID_47330] gave an AC50 of 42.1 µM.
Molecule `CCCCCOC(=O)COc1cc(N2C(=O)C3=C(CCCC3)C2=O)c(F)cc1Cl` [Flumiclorac-pentyl] has an AC50 of 52.5 µM.
`O=C(O)Cc1ccccc1Nc1c(Cl)cccc1Cl` [Diclofenac sodium] showed an AC50 greater than 50 µM.
`CCCCNc1c(C(=O)OCC)c(C)nc2c1cnn2CC` [Tracazolate hydrochloride] was tested, and the AC50 was 42.6 µM.
`c1ccc2sc(SN(C3CCCCC3)C3CCCCC3)nc2c1` [N,N-Dicyclohexyl-2-benzothiazolesulfenamide] gave an AC50 of 33.2 µM.
Molecule `CCCCC(CC)COC(=O)c1ccc(N(C)C)cc1` (centres unmarked) [2-Ethylhexyl 4-(dimethylamino)benzoate] has an AC50 of 47.2 µM.
